{"source": "PubChem BioAssay (NCATS)", "note": "Inconclusive results are not listed. Calls of active or inactive are those of the source. Calls follow the shape of the dose curve; as a rule, active = well fitted cell-killing curve with a large enough effect; inconclusive = small, poorly fitted or top-dose-only effect, or effect the other way; inactive = flat fitted curve, though single readings scatter. % is scaled to controls: 0 for no effect and ±100 for the full control effect.", "data": [{"tested_on": "CAOV3", "assay": "Primary qHTS to identify gynecologic anti-cancer compounds using libraries of approved drugs and bioactive compounds (AID 1345084); also: nearly all actives have a fitted effect of over 55% in size", "details": "Gynecologic cancer cell panel viability, ATPlite luminescence, 48 h; series mostly up to 57.5 µM; activity change, negative = cytotoxicity: at the top concentration", "in_short": "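ATP-based viability (ATPlite), 1,000 cells/well, 16 h pre-incubation, 48 h compound at 37 C, 5% CO2, 15 min RT before read.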", "values": [{"smiles": "CC(=O)C12OC(C)(C)OC1CC1C3CCC4=CC(=O)C=CC4(C)C3(F)C(O)CC12C", "note": "(centres undefined)", "activity change, negative = cytotoxicity": "-5.19% (inactive)"}, {"smiles": "COC(=O)C1=CO[C@@H](O[C@@H]2O[C@H](CO[C@@H]3O[C@H](COC(=O)/C=C/c4cc(OC)c(O)c(OC)c4)[C@@H](O)[C@H](O)[C@H]3O)[C@@H](O)[C@H](O)[C@H]2O)[C@@H]2C(CO)=CC[C@H]12", "activity change, negative = cytotoxicity": "-0.651% [at 25.3 µM] (inactive)"}, {"smiles": "CC1=C2C3OC(=O)C(C)C3(O)CCC2(C)CCC1O", "note": "(centres undefined)", "activity change, negative = cytotoxicity": "22% (inactive)"}, {"smiles": "COc1ccccc1Oc1ccc(N(Cc2cccnc2)S(=O)(=O)CC(F)(F)F)cc1", "activity change, negative = cytotoxicity": "23.1% (inactive)"}, {"smiles": "O=C(/C=C/c1ccc(O)cc1)N[C@@H](Cc1ccc(O)cc1)C(=O)O", "activity change, negative = cytotoxicity": "13.8% [at 38.5 µM] (inactive)"}, {"smiles": "CC1=C(C)C(=O)OC(C(C)C2CCC3C4C5OC5C5(O)CC(OC6OC(CO)C(OC7OC(C)C(O)C(O)C7O)C(O)C6O)CC(O)C5(C)C4CCC23C)C1", "note": "(centres undefined)", "activity change, negative = cytotoxicity": "5.63% [at 25.3 µM] (inactive)"}, {"smiles": "C=C[C@H]1CN2CC[C@H]1C[C@@H]2C(O)c1ccnc2ccc(OC)cc12", "note": "(some centres undefined)", "activity change, negative = cytotoxicity": "-0.0922% [at 38.5 µM] (inactive)"}, {"smiles": "C=C[C@H]1C(O[C@@H]2O[C@H](CO)[C@@H](O)[C@H](O)[C@H]2O)OC=C2C(=O)N3CCc4c([nH]c5ccccc45)C3CC21", "note": "(some centres undefined)", "activity change, negative = cytotoxicity": "-35.2% [at 25.3 µM] (inactive)"}, {"smiles": "O=C(O)/C=C/c1ccc(O)c(O[C@@H]2O[C@H](CO)[C@@H](O)[C@H](O)[C@H]2O)c1", "activity change, negative = cytotoxicity": "7.89% [at 38.5 µM] (inactive)"}, {"smiles": "C=C(C(=O)O)C1CC(O)C2(C)CCCC(=C)C2C1", "note": "(centres undefined)", "activity change, negative = cytotoxicity": "-7.77% (inactive)"}, {"smiles": "CC1CCC2(C(=O)O)CCC3(C)C(=CCC4C5(C)CCC(OC(=O)/C=C/c6ccccc6)C(C)(C)C5CCC43C)C2C1C", "note": "(centres undefined)", "activity change, negative = cytotoxicity": "2.04% [at 25.3 µM] (inactive)"}, {"smiles": "C=C[C@H]1[C@H](O[C@@H]2O[C@H](CO)[C@@H](O)[C@H](O)[C@H]2O)OC=C(C(=O)OC)[C@H]1CC(=O)O", "activity change, negative = cytotoxicity": "-7.24% [at 38.5 µM] (inactive)"}, {"smiles": "CNC12CC3C[C@@](C)(C1)C[C@](C)(C3)C2", "activity change, negative = cytotoxicity": "0.228% (inactive)"}, {"smiles": "COc1cccc2cc3c(c(O[C@@H]4O[C@H](CO[C@@H]5O[C@H](CO)[C@@H](O)[C@H](O)[C@H]5O)[C@@H](O)[C@H](O)[C@H]4O)c12)C(C)OC3=O", "note": "(some centres undefined)", "activity change, negative = cytotoxicity": "10.3% [at 25.3 µM] (inactive)"}, {"smiles": "C/C(=C\\CC[C@@H](C)[C@H]1CC(O)[C@@]2(C)C3CC[C@H]4C(C)(C)[C@@H](OC5OCC(O)C(O)C5OC5OC(CO)C(O)C(O)C5O)CC[C@@]45C[C@@]35CC(O)[C@]12C)C(=O)O", "note": "(some centres undefined)", "activity change, negative = cytotoxicity": "-17.3% [at 25.3 µM] (inactive)"}, {"smiles": "Cc1ccc(NC(=O)C(=O)NC2CC(C)(C)NC(C)(C)C2)cc1", "activity change, negative = cytotoxicity": "-0.0309% (inactive)"}, {"smiles": "C=CC(C)(C)C12C=C(OC)C(=O)N3C(C(C)C)C(=O)NC31N(OC)c1ccccc12", "note": "(centres undefined)", "activity change, negative = cytotoxicity": "17.6% [at 25.3 µM] (inactive)"}, {"smiles": "O=S(=O)(NC1CCC(c2cc(F)ccc2F)(S(=O)(=O)c2ccc(Cl)cc2)CC1)C(F)(F)F", "note": "(centres undefined)", "activity change, negative = cytotoxicity": "3.5% (inactive)"}, {"smiles": "CC(C)=CCC[C@](C)(O[C@@H]1O[C@H](CO)[C@@H](O)[C@H](O)[C@H]1O)[C@H]1CC[C@]2(C)[C@@H]1[C@H](O)CC1[C@@]3(C)CC[C@H](O)C(C)(C)C3[C@@H](O[C@@H]3O[C@H](CO)[C@@H](O)[C@H](O)[C@H]3O[C@@H]3OC[C@@H](O)[C@H](O)[C@H]3O)C[C@]12C", "note": "(some centres undefined)", "activity change, negative = cytotoxicity": "0.415% [at 11.6 µM] (inactive)"}, {"smiles": "CC(=O)OC1CC2(C)C3=CCC4(C)C5C(O)C(O)C(C(C)C)C5(C)CCC4(C)C3CCC2C(C)(C)C1OC1OC(CO)C(O)C(O)C1O", "note": "(centres undefined)", "activity change, negative = cytotoxicity": "-3.93% [at 25.3 µM] (inactive)"}, {"smiles": "CC1(C)CCCC2(C)C1CC(=O)C13CC(CCC12)C(O)(CO)C3", "note": "(centres undefined)", "activity change, negative = cytotoxicity": "1.16% [at 38.5 µM] (inactive)"}, {"smiles": "CC1=CC(=O)C2(OC3OC(C)C(O)C(OC(=O)/C=C/c4ccccc4)C3O)C=COC(OC3OC(CO)C(O)C(O)C3O)C12", "note": "(centres undefined)", "activity change, negative = cytotoxicity": "-4.59% [at 25.3 µM] (inactive)"}, {"smiles": "C=C(CO)C12OC1C1(C)C(=CC2=O)C(O)C(O)CC1C", "note": "(centres undefined)", "activity change, negative = cytotoxicity": "8.81% (inactive)"}, {"smiles": "O=C(CCc1ccccc1)N1CCC(O)(Cn2cnc3cc(Cl)ccc3c2=O)CC1", "activity change, negative = cytotoxicity": "-3.14% (inactive)"}, {"smiles": "C=CC(C)(O)CC[C@H]1C(=C)CCC2[C@](C)(C(=O)O)CCC[C@@]21C", "note": "(some centres undefined)", "activity change, negative = cytotoxicity": "4.4% [at 38.5 µM] (inactive)"}, {"smiles": "C=C1[C@H](OC(C)=O)[C@H]2[C@@H](OC(C)=O)[C@](C)(OC(C)=O)C[C@]2(OC(C)=O)C(=O)[C@H](C)/C=C/C(C)(C)C(=O)[C@H](OC(=O)C(C)CC)[C@H]1OC(C)=O", "note": "(some centres undefined)", "activity change, negative = cytotoxicity": "23% [at 25.3 µM] (inactive)"}, {"smiles": "C=C(C(=O)O)C1CCC2(C)CCC(O)C(C)(O)C2C1", "note": "(centres undefined)", "activity change, negative = cytotoxicity": "28.8% (inactive)"}, {"smiles": "C[C@@H]1O[C@@H](OC[C@H]2O[C@@H](OC(CCCCc3ccc(O)cc3)CCc3ccc(O)cc3)[C@H](O)[C@@H](O)[C@@H]2O)[C@H](O)[C@H](O)[C@H]1O", "note": "(some centres undefined)", "activity change, negative = cytotoxicity": "-4.7% [at 25.3 µM] (inactive)"}, {"smiles": "COC(=O)c1ccc(OC(CO)C(O)c2ccc(O)c(OC)c2)c(OC)c1", "note": "(centres undefined)", "activity change, negative = cytotoxicity": "2.69% [at 38.5 µM] (inactive)"}, {"smiles": "C/C1=C\\C[C@]2(C)C(=O)C(O)=C([C@H](C)CO)[C@H]2C/C=C(\\C)[C@@H](O)CC/C(C)=C/CC1", "activity change, negative = cytotoxicity": "1.94% [at 38.5 µM] (inactive)"}, {"smiles": "C=C(C)C1CCC2(C(=O)O)CCC3(C(=O)O)C(CCC4C5(C)CCC(O)C(C)(C(=O)O)C5CCC43C)C12", "note": "(centres undefined)", "activity change, negative = cytotoxicity": "-10.4% [at 25.3 µM] (inactive)"}, {"smiles": "O=C(Nc1ccccc1-c1cn2c(CN3CCNCC3)csc2n1)c1ccc2ccccc2n1", "activity change, negative = cytotoxicity": "19.3% (inactive)"}, {"smiles": "COc1c2c(c(CO)c3c1C(=O)OC3)OC1(C)CCC3(O)C(C)(C)OC(=O)CCC3(C)C1C2", "note": "(centres undefined)", "activity change, negative = cytotoxicity": "6.9% [at 25.3 µM] (inactive)"}, {"smiles": "CC(C)C(N)C(=O)OCCOCn1cnc2c(=O)[nH]c(N)nc21", "note": "(centres undefined)", "activity change, negative = cytotoxicity": "-2.11% (inactive)"}, {"smiles": "O=C(Nc1ccc(S(=O)(=O)Nc2nccs2)cc1)C(c1ccccc1)c1ccccc1", "activity change, negative = cytotoxicity": "-8.24% (inactive)"}, {"smiles": "CN=C(N)NCCCCC/C=C(/C)CC(C)C1OC(=O)C(C)C(O)/C=C/C(C)C(O)CC(O)C(C)C(O)CCC(C)C(O)CC2(O)OC(CC(OC(=O)CC(=O)O)CC(O)CC(O)C(C)C(O)/C(C)=C/CCC1C)CC(O)C2O", "note": "(centres undefined)", "activity change, negative = cytotoxicity": "12.9% [at 11.6 µM] (inactive)"}, {"smiles": "CCOCCn1nc(CC)c2nc(N3CCC(C(=O)O)CC3)nc(Nc3cc(C)ccn3)c21", "activity change, negative = cytotoxicity": "-3.25% (inactive)"}, {"smiles": "CC1OC(OC2C(CO)OC(OCC3OC(OC(=O)C45CCC(C)(C)CC4C4=CCC6C7(C)CCC(OC8OC(CO)C(O)C(OC9OC(CO)C(O)C(O)C9O)C8O)C(C)(C)C7CCC6(C)C4(C)CC5)C(O)C(O)C3O)C(O)C2O)C(O)C(O)C1OC1OC(CO)C(O)C(O)C1O", "note": "(centres undefined)", "activity change, negative = cytotoxicity": "-14.1% [at 6.55 µM] (inactive)"}, {"smiles": "O=c1[nH]ccc2cc(OC3CCNCC3)ccc12", "activity change, negative = cytotoxicity": "-6.77% (inactive)"}]}]}
